Source: PubChem BioAssay AID485313 (National Center for Advancing Translational Sciences (NCATS), 2010)
Among all 320,000 compounds or so, about 7,600 (2.4%) were called active. Inconclusive results (about 3%) are left out. The entries come from a sample that favours actives as a whole. A number with no mark means an inactive call. The call rests on the fitted dose curve; in most records, active means well fitted activation curve with a large enough effect; inconclusive means small, poorly fitted or top-dose-only effect; inactive means no such curve, though single readings can be large or run the other way.

Test: qHTS Assay for NPC1 Promoter Activators; further: nearly all actives have a fitted effect of over 60% in size; on activation: % of control where 0% means no effect
Settings: Huh7 NPC1 promoter luciferase reporter, 24 h; series mostly up to 9.22 µM; activation: at the top concentration
From the text: NIH Chemical Genomics Center [NCGC] NIH Molecular Libraries Probe Production centers Network [MLPCN] MLPCN Grant: MH089375-01A1 Assay Submitter (PI): Yiannis A. Ioannou NCGC Assay Overview: Niemann Pick Type C (NPC) is a rare neurodegenerative lipidosis that is characterized by lipid storage in the endosomal/lysosomal system. Treatment modalities for this devastating disease are currently non-existent due to the severe obstacles associated with accessing the central nervous system with proteins or genes. The majority of mutations causing NPC disease are missense mutations that are distributed throughout the length of the NPC1 protein, with the most prevalent being the I1061T allele. Although NPC1 mutant proteins may be functional, they are typically trapped in the ER due to misfolding. […] We have developed and optimized a cell based luciferase reporter assay in 1536 well format for the identification of up-regulators of the mutant NPC1 promoter.
The NPC1 promoter is cloned in front of the luciferase reporter gene, therefore NPC promoter activation results in luciferase expression. Frozen stock of the NPC1 promoter transfected Huh7 cells were obtained from the laboratory of Dr. Yiannis Ioannou (The Mount Sinai School of Medicine, New York, NY). Cells were propagated and maintained at NCGC in medium containing RPMI-1640 supplemented with 10% FBS, 2mM L-glutamine, and 50ug/ml penicillin/streptomycin. Cells were harvested in and plated for assays in OP-MEM I reduced-serum medium supplemented with 10% FBS. The Amplite luciferase reporter gene assay kit was purchased from ABD Bioquest and prepared/stored according to manufacturers recommendations. qHTS Assay Setup: 1.#Dispensed 5ul of Huh7 cells stably expressing NPC1-luciferase at a density of 1500 cells per well 1536-well plates. 2.#Incubate cells at 37C, 5% CO2, and 95% humidity for 2 hours. 3.#Transferred 23nl per well of compound in DMSO solution. 4.#Incubated at 37C, 5% CO2, and 95% humidity for 24 hours. 5.#Dispensed 3ul per well of Amplite reagent(ABD Bioquest) per well. 6.#Incubate at ambient for 10 minutes. 7.#Read using the luminescence protocol on the ViewLux plate reader (Perkin Elmer).
Potency means the concentration at half of the fitted maximal effect.

SMILES | activation [%] | Potency
CCN(C(=O)COC(=O)Cc1c(F)cccc1Cl)c1c(N)n(Cc2ccccc2)c(=O)[nH]c1=O | -0.302 | 
CC1(C)O[C@@H]2[C@H](O1)[C@@H](COS(=O)(=O)O)O[C@H]2n1ccc(=O)[nH]c1=O | 0.649 | 
CCOc1ccccc1-c1cc(C(=O)N2CCOCC2)c2ccccc2n1 | 3.04 | 
Cc1cccc(C)c1NC(=O)CSc1nc2c([nH]1)c(=O)n(C)c(=O)n2C | -5.88 | 
COc1ccc(CCNC(=O)COC(=O)c2cc(=O)c3ccccc3o2)cc1 | -3.16 | 
Nc1cc(N)nc(SCC(=O)Nc2cccc(S(=O)(=O)N3CCCCC3)c2)n1 | 0.484 | 
CC1CC1C(=O)OCC(=O)Nc1cccc(F)c1 (centres undefined) | -0.27 | 
O=C(NCCCN1CCOCC1)c1cc(-c2cccc(O)c2)on1 | 0.0458 | 
COc1ccccc1CNC(=O)COC(=O)CNS(=O)(=O)c1ccc(NC(C)=O)cc1 | -1.15 | 
C/C(=N\Nc1nc2ccccc2[nH]1)c1cccs1 |  | 2 µM (active)
CCCn1c(N)c(N(CCOC)C(=O)C2CCCC2)c(=O)[nH]c1=O | -2.43 | 
CCN(CC(=O)Nc1ccc(C)c(S(=O)(=O)N(C)C)c1)Cc1ccccc1 | 7.28 | 
CN(C)/C=C(\C#N)C(=O)c1cccnc1Oc1ccc(F)cc1F | -8.2 | 
O=C(NC(=S)NC1CCCCC1)c1ccc(Cl)cc1 | -1.56 | 
COc1ccc(NC(=O)c2ccc(C#CC(C)(C)O)cc2)cc1 | 8.18 | 
CC(C)COC(=O)c1ccc(NC(=O)C2C3C=CC(C3)C2C(=O)O)cc1 (centres undefined) |  | 2.24 µM (active)
Cc1sc2ncnc(N3CCC(C(=O)Nc4ccc(F)cc4Cl)CC3)c2c1C | -5.58 | 
Cc1ccc(NC(=O)C(c2ccccc2)N2CCN(C(=O)c3ccco3)CC2)cc1 (centres undefined) | -1.36 | 
O=S(=O)(NC1CCN(S(=O)(=O)c2ccc3c(c2)OCCO3)CC1)c1c(F)cccc1F | -2.67 | 
O=C(CSc1nnc(-c2ccco2)n1-c1ccccc1)NCCc1ccccc1 | -1.73 | 
Cn1c(CCN2CCCC2)nc2cc(NS(=O)(=O)c3ccccc3)ccc21 | -7.01 | 
O=C1C=C(c2cccc(Br)c2)C[C@@H](c2ccc(F)cc2)C1 | -2.81 | 

SMILES | activation [%] | Potency
CCn1c(=O)c(=O)n(CC)c2cc(N3CCCCC3)c(NC(=O)c3ccc(Cl)cc3)cc21 | -3.5 | 
Cc1cc(C(=O)CSc2nc(N)cc(=O)[nH]2)c(C)n1-c1cccc(F)c1 | -13.5 | 
Cc1cccc(OCCC(=O)OCc2csc(CC(=O)Nc3ccccc3C)n2)c1 | -2.87 | 
COc1cc(Cl)ccc1OCc1cc(C(=O)N2CC[C@@H]3CCCC[C@H]3C2)no1 | 25.8 | 
CCn1nc(C(=O)OCC(=O)N2c3ccccc3CC2C)c2ccccc2c1=O (centres undefined) | -6.18 | 
Cc1c(N=Nc2ccc(N(C)C)cc2)c(=O)n(-c2ccccc2)n1C |  | 3.55 µM (active)
COc1nc(N(C)C)nc(N2CC(=O)N(CCNS(=O)(=O)c3ccc(C)cc3)C2=N)n1 | 2.87 | 
COc1ccc(C(=O)NCc2ccc(C)cc2)cc1S(=O)(=O)N1CCCC1 | -2.7 | 
Cc1cc(C)c(CN2CCN(C(=O)Cn3ccc(NC(=O)OCc4ccccc4)nc3=O)CC2)c(C)c1 | -15 | 
Cc1cccc(-n2ncc(Cl)c(Cl)c2=O)c1 | -43.6 | 
O=C(NNC(=O)c1cc(S(=O)(=O)N2CCCCC2)ccc1Cl)c1ccccc1O | 5.13 | 
COc1cccc2cc(C(N)=O)/c(=N\NC(=O)c3ccccc3)oc12 |  | 2.82 µM (active)
Cc1ccc(-n2c(C)cc(/C=C(\C#N)C(=O)NCC3CCCO3)c2C)cc1 (centres undefined) |  | 3.16 µM (active)
O=C(Nn1cnc2ccccc2c1=O)c1ccccc1 | 1.3 | 
COc1ccc(Cn2c(O)c(/C=C3/C=CC=N3)c(=O)[nH]c2=O)cc1 | 3.01 | 
N#CC(=C1SC=CS1)c1nc(-c2ccccc2)cs1 | 18.5 | 
N#CC(=C1CCCC1)c1nc(-c2ccc(Cl)cc2)cs1 |  | 2.51 µM (active)
CC1CCCC(C)N1C(=O)CSc1nnnn1C1CCCC1 (centres undefined) | 24.7 | 
O=C(NCc1ccccc1CN1CCCC1)c1cccc(S(=O)(=O)Nc2ccc(F)cc2)c1 | -2.83 | 
O=C(c1ccc(F)cc1)n1cc(C(=S)N2CCOCC2)c2ccccc21 | 1.36 | 
COc1ccccc1OCCNC(=O)CCNC(=O)c1ccccc1Cl | 0.549 | 
Cc1ccc(S(=O)(=O)N(Cc2ccc(Cl)cc2)c2ccccc2C(=O)NCc2cccnc2)cc1 | -3.62 | 

SMILES | activation [%] | Potency
Cc1noc(C)c1S(=O)(=O)Nc1ccc(C(=O)N2CCN(c3ccc(F)cc3)CC2)cc1 | 1.83 | 
CC(=O)NS(=O)(=O)c1ccc(NC(=O)C2C3C=CC(C3)C2C(=O)O)cc1 (centres undefined) | -4.5 | 
COc1cccc(/C=C2\C=C(c3ccc(C)cc3)OC2=O)c1OC(C)=O | 10.1 | 
COc1ccc(Nc2ncc(F)c(N3CCOCC3)n2)cc1 |  | 1.26 µM (active)
CCOC(=O)C1CCN(S(=O)(=O)c2ccc3c(c2)N(C(C)=O)CCO3)CC1 | -4.36 | 
O=C(CCC(=O)c1ccccc1)NCc1cccc(C(F)(F)F)c1 | -2.76 | 
O=C(/C=C/c1ccco1)Nc1ccc(Oc2ccccc2)cc1 |  | 3.98 µM (active)
Cc1ccc(C(=O)Nc2ccc(NC(=O)c3cccs3)cc2)c(C)c1 | -0.379 | 
N#Cc1cccc(NC(=O)C2CCCN(C(=O)c3ccc(Cl)cc3)C2)c1 (centres undefined) | -8.08 | 
Cc1ccc(OCC(=O)N2CCN(S(=O)(=O)c3ccc(Cl)s3)CC2)cc1C | 1.41 | 
Nc1ccc(Nc2cc(O)c3ncccc3c2)cc1 | -33.9 | 
Cc1ccc(-n2c(C)cc(C(=O)CN3C(=O)C(=O)N(C4CCCC4)C3=O)c2C)cc1 | 1.5 | 
Cc1cc(C)cc(-c2nnc(SCC(=O)NC3CC3)o2)c1 | -3.48 | 
COc1cccc(C(=O)Nc2cc3c(cc2Br)OCCCO3)c1 |  | 2.82 µM (active)
COc1cccc(C(=O)Nc2ccc(N3CCCC3)cc2)c1 |  | 0.891 µM (active)
CC(C)CNC(=O)C(=O)Nc1ccc(N(C)C)cc1 |  | 3.98 µM (active)
Cc1csc2nc(COC(=O)c3cccc(N(C)C)c3)cc(=O)n12 |  | 1.41 µM (active)
CNS(=O)(=O)c1cccc(C(=O)OCCCC(=O)c2ccccc2)c1 | -2.17 | 
CCN(CC(=O)Nc1ccccc1C(F)(F)F)C(=O)C1CCN(C(=O)Nc2ccccc2)CC1 | 1.23 | 
CCN(c1ccccc1)S(=O)(=O)c1ccc(OCC(=O)N2CCCC2)cc1 | 0.407 | 
